# Screening data deposited in PubChem by The Scripps Research Institute Molecular Screening Center.
# Rows were chosen to be rich in hits. Some 3.4% of all compounds tested hit in one or more screens of this group.
# MITF primary: MITF inhibitors, primary screen, biochemical, AlphaScreen, human; Microphthalmia-associated transcription factor (Homo sapiens), O75030; AlphaScreen MITF homodimerization, bead proximity signal; inhibition, % at 2.6 µM; hit rate 0.91% among 650,000; AID 1259374, 2018; in the data active = inhibition above about 50%
# Target sequence (O75030 whole entry, looked up): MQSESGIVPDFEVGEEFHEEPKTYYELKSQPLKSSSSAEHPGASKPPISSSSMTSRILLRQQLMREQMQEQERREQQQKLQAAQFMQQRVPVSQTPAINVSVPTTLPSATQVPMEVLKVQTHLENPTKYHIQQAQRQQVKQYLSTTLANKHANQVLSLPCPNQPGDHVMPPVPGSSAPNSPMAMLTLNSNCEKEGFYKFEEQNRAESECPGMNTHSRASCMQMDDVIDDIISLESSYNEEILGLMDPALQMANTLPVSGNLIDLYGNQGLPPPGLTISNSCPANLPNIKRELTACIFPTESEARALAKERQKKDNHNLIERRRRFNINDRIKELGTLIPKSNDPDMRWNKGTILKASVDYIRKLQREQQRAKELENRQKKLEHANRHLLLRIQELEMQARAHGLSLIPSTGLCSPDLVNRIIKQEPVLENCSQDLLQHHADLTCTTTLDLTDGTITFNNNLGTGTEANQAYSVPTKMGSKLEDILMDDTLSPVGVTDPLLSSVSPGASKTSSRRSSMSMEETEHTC
# GPR151 activ: activators of human GPR151, primary screen, cell-based, PathHunter beta-arrestin, luminescence. G-protein coupled receptor 151 (Homo sapiens), Q8TDV0. PathHunter beta-arrestin GPR151 cells. activation, % at 11.2 µM. hit rate 1% among 650,000; in the data active = activation above about 4.9%
# TEAD-YAP inh: TEAD-YAP interaction inhibition, primary screen, TEAD-YAP interaction inhibitor project, luminescence, HEK-TIYL cells; TEAD-Gal4/YAP UAS-luciferase luminescence; inhibition, % at 9.12 µM; hit rate 1.4% among 640,000; AID 1259422, 2018; in the data active = inhibition above about 32%
# FBW7 act: FBW7 E3 ligase activators, primary screen, biochemical, AlphaScreen, human. F-box/WD repeat-containing protein 7 (Homo sapiens), Q969H0. AlphaScreen FBW7–phospho-cyclin E peptide binding, activator screen. normalized activity (activation), % at 26.1 µM. hit rate 0.13% among 650,000; in the data active = normalized activity above about 1.9%;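 note: purified mutant Fbw7 with reduced substrate affinity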
# Hits are given with their value; - = inactive.
SMILES,MITF primary,GPR151 activ,TEAD-YAP inh,FBW7 act
CC(C)(C)C(=O)Cn1c(=O)n(CCCC(=O)NCc2ccco2)c(=O)c2sccc21,-,-,-,-
Cc1noc(C)c1C(=O)NCC1Cc2cc(-c3ccc(S(C)(=O)=O)cc3)ccc2O1 (configuration not stated),-,-,-,-
COc1ccccc1NC(=O)CSc1nc2cc3c(cc2cc1C#N)OCCO3,-,-,62.1,-
O=C(CSc1n[nH]c(-c2ccccc2)n1)Nc1cccc2ccccc12,-,-,53,-
CC(C)(C)SCC(=O)NCc1ccc(S(N)(=O)=O)cc1,-,-,-,-
CCOc1ccc(-c2nnc3ccc(SCC(=O)Nc4ccccc4OC)nn23)cc1,-,-,-,-
Cc1ccc2cccc(OS(=O)(=O)c3ccccc3C)c2n1,-,-,-,-
Oc1ccc(Br)cc1C1CC(c2ccc3c(c2)OCO3)=NC(c2ccc(Cl)cc2)N1 (configuration not stated),-,-,-,-
O=C(COC(=O)CNC(=O)c1cccc(F)c1)Nc1ncc(C(F)(F)F)cc1Cl,-,-,-,-
CCCc1nc2ccccc2n1CC(O)COC1CC=CCC1 (configuration not stated),-,-,-,-
O=c1nc(N/N=C/c2c[nH]c3ccccc23)cn[nH]1,-,-,58,-
O=C(/C=C/c1cccs1)c1ccc(N2CCOCC2)cc1,-,-,57.8,-
O=C(Cc1cccc(C(F)(F)F)c1)Nc1ccccc1,-,-,-,-
Cn1c(SCC(=O)NC(N)=O)nc2sc3c(c2c1=O)CCC3,-,-,-,-
COc1ccc(NC(=O)Cn2nnc(-c3ccccc3NC(=O)c3cccs3)n2)cc1,-,-,-,-
Cc1ccc(-c2cccc3cnc(Nc4cccc(C(=O)N5CCCC5)c4)nc23)cn1,-,-,-,-
Cc1ccc(N=Cc2cccc(O)c2O)cc1F,-,-,-,-
Cc1cccc(NC(c2cccc(Cl)c2)c2ccc3cccnc3c2O)n1 (configuration not stated),-,-,48,-
COc1ccc(C(Nc2ccccn2)c2ccc3cccnc3c2O)cc1 (configuration not stated),-,-,86.3,-
COc1cc(C(=O)c2cc(Cl)ccc2N)cc(OC)c1OC,-,-,51.9,-
CCOc1cc(C(NC(C)=O)c2cc([N+](=O)[O-])c3cccnc3c2O)ccc1O (configuration not stated),85,-,-,-
COc1ccccc1CNS(=O)(=O)c1c[nH]c(=O)[nH]c1=O,-,-,-,-
OCCN1CCN(C2CCN(Cc3cc(Br)ccc3O)CC2)CC1,53.2,-,-,-
CCOc1cc(C(Nc2ccccn2)c2ccc3cccnc3c2O)ccc1OC (configuration not stated),-,-,88.6,-
CN(C)c1ccc(/C=C2\C(=O)N(c3ccccc3F)N=C2c2ccccc2)cc1,-,-,-,-
SMILES,MITF primary,GPR151 activ,TEAD-YAP inh,FBW7 act
CCNc1nc(NC(C)(C)C)nc(SC(C(C)=O)C(C)=O)n1,-,-,42,-
c1ccc2c(c1)CCN(c1nc3cc4c(cc3s1)OCCO4)C2,-,-,88.7,-
CC1CCN(Cc2ccccc2CO)CC1,-,-,-,-
Cc1cc(NC(=O)Cn2cc([N+](=O)[O-])cn2)n(-c2ccccc2)n1,-,-,-,-
Cc1cccc(NC(=O)c2ccc(F)c(S(=O)(=O)N3CCCc4ccccc43)c2)c1,-,-,-,-
Cc1ccc(OCCN2CCNCC2)c(C)c1,-,-,-,-
Cc1ccccc1Nc1ncc(-c2cccs2)s1,-,-,-,-
COc1ccccc1N1CCN(C(=O)c2sc3ncnc(N4CCN(c5ccccn5)CC4)c3c2C)CC1,-,-,35.3,-
COc1ccc([N+](=O)[O-])cc1C1=N/C(=C/c2ccc(OC(C)=O)cc2)C(=O)O1,-,-,-,-
CN1C[C@@H]2C[C@@H](c3cccc4c3oc3ccccc34)N3CCC[C@@]23C1=O,-,-,-,-
COc1ccc(OCC2c3cc(OC)c(OC)cc3CCN2C(=O)c2ccc([N+](=O)[O-])cc2)cc1 (configuration not stated),-,-,-,-
CC(C)(C)NC(=O)c1ccc(Cl)cc1[N+](=O)[O-],-,-,-,-
O=C(Nc1ccc2c(c1)OCCO2)c1ccc2ccccc2c1,-,-,87.1,-
CN1CCN(c2nc(-c3ccc(C(C)(C)C)cc3)nc3ccccc23)CC1,-,-,82.2,-
CC(=O)C1=NN(c2ccc(Cl)cc2)C(c2ccc3c(c2)OCO3)N1C(C)(C)C (configuration not stated),-,-,-,2.0
OC(COc1ccccc1)CN1CCN(CC(O)COc2ccccc2)CC1 (configuration not stated),-,-,-,-
O=C(N/N=C/c1ccccc1)c1n[nH]c2c1CCCC2,-,-,69.5,-
CC(C)NC(=O)c1ccc2c(=O)n(CCCN3CCCC3=O)c(=S)[nH]c2c1,-,-,-,-
Cc1ccc(S(=O)(=O)CCN2CCN(Cc3ccccc3)CC2)cc1,-,-,-,-
COc1cccc(-c2nc(-c3ccccn3)no2)c1,-,-,86,-
Cc1oc(-c2ccccc2Cl)nc1CS(=O)CC(=O)NCc1ccc2c(c1)OCO2 (configuration not stated),-,-,-,3.9
COCCN1C(=O)c2oc3ccc(F)cc3c(=O)c2C1c1ccc([N+](=O)[O-])cc1 (configuration not stated),-,-,-,-
Oc1cccc(-c2cnn3c(NCc4ccccn4)ccnc23)c1,-,-,56,-
O=C(N/N=C/c1ccccc1F)c1cc(O)c(O)c(O)c1,55,-,-,-
CC(C)(C)CN1CCN(Cc2nc(-c3ccc(F)cc3)cs2)CC1CCO (configuration not stated),-,-,44,-
SMILES,MITF primary,GPR151 activ,TEAD-YAP inh,FBW7 act
COc1ccc(-c2cncc3ccc(C(=O)NCc4ccccc4)nc23)cc1,-,-,68,-
O=C(N/N=C/c1ccc(O)cc1O)c1cccc(NC(=O)c2ccccc2F)c1,-,-,40.0,-
COC(CNC(=O)C1CCCN(Cc2nc(-c3ccc(Cl)cc3)oc2C)C1)OC (configuration not stated),-,-,-,-
NS(=O)(=O)c1ccc(CNc2ccc3ncc(-c4ccccc4F)n3n2)cc1,-,-,33.8,-
CN1CCN(CCCOc2cccc(C(C)(C)C)c2)CC1,-,-,-,-
Oc1c(I)cc(Cl)c2cccnc12,-,-,-,-
COc1ccc(-c2cc(C(F)F)n3ncc(C(=O)NCc4cnn(C)c4)c3n2)cc1,-,-,-,-
CCOc1ccc(-n2c(=S)sc3c2nc(SCC(=O)NCc2ccccc2)n2c4ccccc4nc32)cc1,-,-,-,-
CCCOC(=O)C1=C(C)N(CC)C(=O)NC1c1ccccc1[N+](=O)[O-] (configuration not stated),-,-,-,2.5
CO[C@H]1[C@@H]([C@@]2(C)O[C@@H]2CC=C(C)C)[C@]2(CC[C@H]1OC(=O)/C=C/C=C/C=C/C=C/C(=O)O)CO2,-,-,45.7,-
CC[C@]1(O)CC2CN(CCc3c([nH]c4ccccc34)[C@@](C(=O)OC)(c3cc4c(cc3OC)N(C)[C@H]3[C@@](O)(C(N)=O)[C@H](O)[C@]5(CC)C=CCN6CC[C@]43[C@@H]65)C2)C1 (some centres not stated),-,-,47,-
